Results on five compounds are retold here after PubChem BioAssay (NCATS).

A number with no mark means an inactive call. Results filed as inconclusive are left out. The source made the active and inactive calls. Unless noted, the call rests on the fitted dose curve; in most records, active means well fitted curve in the direction sought with a large enough effect; inconclusive means small, poorly fitted or top-dose-only effect, or another doubt; inactive means no such curve, though single readings can be large; an effect the other way counts as inactive or inconclusive.

Assay [1] addresses Mitogen-activated protein kinase 10 (Mus musculus) (UniProt Q61831). Description: JNK3 AlphaScreen Assay (AID 530; active means well fitted curve in either direction with a large enough effect, not every such curve was filed as active;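 further: kinase came from lysate of stimulated human HepG2 cells; signal reports phosphorylation of biotinylated GST-cJun 1-79 at Ser73 with 10 µM ATP; on the % scale 0 is the no-effect control and ±100 the full control effect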). Particulars: JNK3 lysate, c-Jun phosphorylation; series mostly up to 57.1 µM. The gist of the method:
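Biotinylated GST-cJun(1-79) served as substrate for JNK3 in HepG2 lysates stimulated with IL-1beta and TNF-alpha. ATP was 10 uM final, pH 7.6. Ser73 phosphorylation was quantified by AlphaScreen (680 nm excitation).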

The nature of assay [2]: Cell Viability - N2a (AID 540).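 Further: plate controls were DMSO alone for no effect and tamoxifen control for full effect; nearly all actives have a fitted effect of over 45% in size.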 Particulars: N2a mouse neuroblastoma cell viability; series mostly up to 92.2 µM. The gist of the method:
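N2a mouse neuroblastoma, 1500 cells/well, 5 hr settle; compound 40 hr, 37 °C; CellTiter-Glo 20 min RT; luminescence; Hill-fit AC50.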

Assay [3] in a line: Cell Viability - NIH 3T3 (AID 541).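 Further: cells exposed to compound for 40 hours; plate controls were DMSO alone for no effect and tamoxifen positive control for full effect; nearly all actives have a fitted effect of over 25% in size.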 The note with it: NIH 3T3 cell viability, qHTS; at 92.2 µM (top of the series). The gist of the method: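 qHTS format; 40 hr compound exposure, 37 °C; CellTiter-Glo luminescence (cellular ATP) read-out after 20 min at RT. Decrease in ATP = cytotoxicity; AC50 from standard Hill fit.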
Assay [4] can be described thus: Cell Viability - HUV-EC-C (AID 542).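 Further: cells exposed to compound for 40 hours; on the % scale 0 is the no-effect control and ±100 the full control effect; nearly all actives have a fitted effect of over 35% in size.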 Particulars: HUV-EC-C endothelial cell viability, qHTS; series mostly up to 92.2 µM. The gist of the method: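 Luminescent ATP read-out (CellTiter-Glo, 20 min room temperature) after 40 hr compound treatment of HUV-EC-C cells at 37 °C. Concentration-response data fitted with the standard Hill equation to give AC50; tamoxifen and doxorubicin served as positive controls.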
On the technique in general: In qHTS, concentration-response curves come from the screen itself.

Assay [5] can be described thus: Cell Viability - H-4-II-E (AID 543).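 Further: cells exposed to compound for 40 hours; on the % scale 0 is the no-effect control and ±100 the full control effect; nearly all actives have a fitted effect of over 35% in size.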 Particulars: H-4-II-E rat hepatoma viability; series mostly up to 92.2 µM. The method, boiled down: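 qHTS, rat hepatoma H-4-II-E, 1500 cells/well; 40 hr compound exposure, 37 °C; CellTiter-Glo ATP luminescence after 20 min RT; AC50 by standard Hill fit.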
Assay [6] in a line: Cell Viability - SH-SY5Y (AID 544).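 Further: cells exposed to compound for 40 hours; nearly all actives have a fitted effect of over 55% in size.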 Particulars: SH-SY5Y neuroblastoma cell viability; series mostly up to 92.2 µM. The method, boiled down:
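SH-SY5Y, 1500 cells/well, 5 hr pre-incubation 37 °C; cpd 40 hr 37 °C; CellTiter-Glo 20 min RT; luminescence (ATP) read. qHTS concentration-response, Hill fit → AC50. Tamoxifen, doxorubicin as positive controls.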

Assay [7] in a line: Cell Viability - Renal Proximal Tubule (AID 545).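 Further: cells exposed to compound for 40 hours; nearly all actives have a fitted effect of over 40% in size.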 The note with it: renal proximal tubule cells viability; series mostly up to 91.7 µM. The method, boiled down:
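Cytotoxicity is scored as a concentration-dependent drop in cellular ATP in primary rat renal proximal tubule cells exposed for 40 hr. AC50 derives from Hill modelling.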

Assay [8] is described as follows: Cell Viability - Mesenchymal (AID 546).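 Further: cells exposed to compound for 40 hours before reading.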 Particulars: mesenchymal cells viability, qHTS; series mostly up to 91.7 µM. The method, boiled down: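 In this qHTS cytotoxicity format, glomerulus-derived human mesenchymal kidney cells received compound for 40 hr, then luciferase-based ATP quantitation. Concentration-response data were fitted with the Hill equation.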
Assay [9] in a line: Cellular Toxicity (caspase-3) HepG2 (AID 654).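 Further: cells exposed to compound for 16 hours before reading.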 Particulars: HepG2 caspase-3 activation, luminescence, 0% = DMSO only, 100% = tamoxifen; series mostly up to 92.2 µM. The gist of the method:
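Luminescent Caspase-Glo 3/7 readout after 16 hr compound exposure of human hepatocellular carcinoma HepG2 cells at 37 °C; qHTS concentration-response, normalized DMSO = 0%, 100 uM tamoxifen = 100%; AC50 by standard Hill equation.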

A short description of assay [10]: Cellular Toxicity (caspase-3) Jurkat (AID 655).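 Further: cells exposed to compound for 16 h at 37 °C before reading.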 Particulars: Jurkat caspase-3 activation, luminescence, DMSO = 0%, tamoxifen = 100%; at 92.2 µM (top of the series). The gist of the method: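 Caspase 3/7 activation is scored as increased luminescence in Jurkat cells cultured with compound for 16 hours in complete medium. AC50 values come from Hill fits of qHTS concentration-response data normalized to DMSO and 100 uM tamoxifen controls.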

Assay [11] can be described thus: Cellular Toxicity (caspase-3) HUV-EC-C (AID 656). Particulars: HUV-EC-C cells, caspase-3 activation (apoptosis); series mostly up to 92.2 µM. The method, boiled down:
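Read-out: luminescence proportional to caspase 3/7 activity, measured 20 min after adding Caspase-Glo 3/7 reagent. Cells (HUV-EC-C) had received compound for 16 hr at 37°C. Increases relative to DMSO and 100 uM tamoxifen gave concentration-response AC50 values.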

Assay [12] in a line: Cellular Toxicity (caspase-3) SHSY5Y (AID 657).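 Further: cells exposed to compound for 16 hours at 37 °C.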 The note with it: SH-SY5Y caspase-3 activation, DMSO zero, 10 µM staurosporine = 100%; series mostly up to 91.7 µM. The method, boiled down: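 Cells plated and incubated 5 h at 37 °C, dosed over a concentration range, incubated 16 h, then given Caspase-Glo 3/7 reagent for 1 h at room temperature before luminescence reading. Staurosporine (10 uM) defined full stimulation.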

A short description of assay [13]: Cellular Toxicity (caspase-3) BJ (AID 658). The note with it: BJ fibroblasts, luminescence, normalized: DMSO 0%, staurosporine 100%; series mostly up to 91.7 µM. The method, boiled down:
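Plated BJ cells (1000/well) rested 5 hr, received compound for 16 hr at 37 °C, then Caspase-Glo 3/7 reagent for 1 hr at room temperature before luminescence reading.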

Assay [14] in a line: Cellular Toxicity (caspase-3) MRC-5 (AID 659). The note with it: MRC-5 cells, luminescence, normalized: DMSO 0%, 10 µM staurosporine 100%; series mostly up to 91.7 µM. The method, boiled down:
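Apoptosis readout in MRC-5 cells: luciferase light generated after caspase 3/7 cleaves a peptide-aminoluciferin substrate, measured post 16 hr compound incubation at 37 °C.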

Assay [15] is described as follows: Cellular Toxicity (caspase-3) Mesangial (AID 660).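 Further: cells exposed to compound for 16 h before the caspase read.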 The note with it: mesangial cells, normalized: DMSO 0%, 100 µM tamoxifen 100%; series mostly up to 91.7 µM. The gist of the method: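 Luminescent Caspase-Glo 3/7 readout (aminoluciferin substrate cleavage, 20 min RT) after 16 h compound exposure at 37 °C of normal human mesangial cells. Signal increase normalized between DMSO basal and 100 uM tamoxifen; Hill-equation AC50.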

Assay [16] can be described thus: Cellular Toxicity (caspase-3) SK-N-SH (AID 661). The note with it: SK-N-SH caspase-3 activation, qHTS, DMSO as zero, staurosporine as full; series mostly up to 91.7 µM. The method, boiled down:
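Luminescent Caspase-Glo 3/7 read-out after 16 hr compound exposure of SK-N-SH neuroblastoma cells at 37 °C. Signal increase normalized to DMSO (basal) and 10 uM staurosporine (100%); AC50 from Hill equation fits of qHTS concentration-response data.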

Assay [17] can be described thus: Cellular Toxicity (caspase-3) H-4-II-E (AID 663).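 Further: cells exposed to compound for 16 hr before readout.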 Particulars: H-4-II-E rat hepatoma, scaled: DMSO 0%, 100 µM tamoxifen 100%; series mostly up to 92.2 µM. The gist of the method: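 Caspase 3/7 activation measured in H-4-II-E cells in complete culture medium after 16 hr treatment at 37 °C, using luciferase-coupled substrate readout; AC50 values come from Hill-equation fits of normalized concentration-response data.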

Assay [18] is described as follows: Cellular Toxicity (caspase-3) Hek293 (AID 664).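 Further: cells exposed to compound for 16 h at 37 °C before readout.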 The note with it: HEK293 caspase-3 activation, DMSO = 0%, 100 µM tamoxifen = 100%; series mostly up to 92.2 µM. The method, boiled down: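 Luminescent Caspase-Glo 3/7 readout (aminoluciferin release) in HEK293 cells after 16 h compound treatment, 37 °C. Normalization: DMSO = basal, 100 uM tamoxifen = 100% stimulation. Concentration-response fitted with standard Hill equation for AC50.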

Assay [19] has as its target Glucocorticoid receptor (Homo sapiens) (UniProt P04150). Description: GR-EFC Redistribution (AID 451; calls by dose curve; further: potency means the concentration at half of the fitted maximal effect). Particulars: CHO-K1 GR-EFC translocation, beta-gal luminescence, 2 h. The gist of the method:
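CHO-K1 cells stably expressing nuclear-localized β-gal enzyme acceptor and GR fused C-terminally to the enzyme donor fragment; ligand-driven nuclear translocation restores β-gal by complementation. Compounds titrated up to 46 uM final, 2 h at 37 °C; luminescence read.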

For assay [20], the target named is 3',5'-cyclic-AMP phosphodiesterase 4B (Homo sapiens) (UniProt Q07343). The experiment in a line: qHTS Assay for Inhibitors of PDE-IV (AID 607; active means well fitted activation curve with a large enough effect in the main read-out, with a control signal flat, not every such curve was filed as active; further: % of control where 0% means no effect). The note with it: HEK293 ACTOne CNG channel cells, membrane potential fluorescence; series mostly up to 22.9 µM. The gist of the method:
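HEK293 ACTOne cells with CNG channel (1000/well), endogenous PDE4; membrane potential dye, compounds up to 22.9 uM final. Fluorescence Ex 535/Em 590; RO 20-1724 (100 uM final) as reference.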

Chain of Glucocorticoid receptor (Homo sapiens) (P04150 whole entry, looked up, the tested form may be a part): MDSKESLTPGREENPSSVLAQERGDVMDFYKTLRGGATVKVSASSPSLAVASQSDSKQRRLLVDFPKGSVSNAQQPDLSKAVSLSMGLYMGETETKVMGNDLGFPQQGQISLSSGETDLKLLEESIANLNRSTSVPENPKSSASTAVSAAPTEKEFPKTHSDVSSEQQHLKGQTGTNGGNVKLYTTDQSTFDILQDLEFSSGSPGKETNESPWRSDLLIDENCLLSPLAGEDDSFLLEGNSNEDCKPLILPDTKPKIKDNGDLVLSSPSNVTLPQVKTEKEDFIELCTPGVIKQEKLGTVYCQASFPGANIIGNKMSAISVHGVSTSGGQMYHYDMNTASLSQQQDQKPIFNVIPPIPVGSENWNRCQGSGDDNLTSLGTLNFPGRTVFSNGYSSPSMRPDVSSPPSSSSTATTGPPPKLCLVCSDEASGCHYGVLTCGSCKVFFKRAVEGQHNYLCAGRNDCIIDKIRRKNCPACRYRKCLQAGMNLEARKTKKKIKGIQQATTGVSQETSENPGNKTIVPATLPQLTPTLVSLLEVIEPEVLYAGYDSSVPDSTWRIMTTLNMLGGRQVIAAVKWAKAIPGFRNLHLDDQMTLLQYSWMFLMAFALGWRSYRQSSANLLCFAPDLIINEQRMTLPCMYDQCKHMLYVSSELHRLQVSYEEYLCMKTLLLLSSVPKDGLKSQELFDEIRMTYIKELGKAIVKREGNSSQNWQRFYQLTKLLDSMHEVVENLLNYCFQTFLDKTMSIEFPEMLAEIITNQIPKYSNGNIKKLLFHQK
Chain of 3',5'-cyclic-AMP phosphodiesterase 4B (Homo sapiens) (Q07343 whole entry, looked up): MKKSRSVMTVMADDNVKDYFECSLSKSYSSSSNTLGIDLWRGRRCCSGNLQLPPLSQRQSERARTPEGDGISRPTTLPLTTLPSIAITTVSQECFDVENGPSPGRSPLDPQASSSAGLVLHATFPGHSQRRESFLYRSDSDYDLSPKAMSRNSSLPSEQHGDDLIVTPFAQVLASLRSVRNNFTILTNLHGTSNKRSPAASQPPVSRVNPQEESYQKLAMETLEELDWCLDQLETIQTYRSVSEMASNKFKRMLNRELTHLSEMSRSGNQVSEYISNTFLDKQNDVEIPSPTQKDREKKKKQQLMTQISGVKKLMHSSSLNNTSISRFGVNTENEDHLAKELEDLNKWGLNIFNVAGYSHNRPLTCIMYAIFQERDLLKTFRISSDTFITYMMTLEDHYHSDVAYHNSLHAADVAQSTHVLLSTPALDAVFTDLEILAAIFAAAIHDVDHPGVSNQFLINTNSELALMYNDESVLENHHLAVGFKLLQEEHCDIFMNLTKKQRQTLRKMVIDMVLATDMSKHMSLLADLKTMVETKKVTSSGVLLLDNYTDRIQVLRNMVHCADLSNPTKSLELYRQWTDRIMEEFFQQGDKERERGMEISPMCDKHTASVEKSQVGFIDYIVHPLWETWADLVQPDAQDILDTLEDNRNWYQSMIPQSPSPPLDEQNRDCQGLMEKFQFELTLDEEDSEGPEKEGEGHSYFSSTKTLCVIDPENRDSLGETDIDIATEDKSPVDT

Turning to `Nc1ccccc1C(=O)O`, the compound was classed as inactive in [1], in assay [2], in assay [7], in assay [8], in [9] and in [12]. Also, the call in assay [13], in [14], in assay [15], in assay [16], in [17] and in [18] was inactive. In addition, the activity change, negative = cytotoxicity in assay [3] is -17.8%. The Potency result in assay [4], in [5], in assay [6] and in [11] was “inactive” throughout. In addition, in assay [10], the caspase-3 activation was -0.541%.

Consider `Nc1ccccc1`, for which the result in [1], in assay [2], in assay [7], in [8], in [9] and in [12] was inactive. Moreover, the result in assay [13], in assay [14], in assay [15], in assay [16], in assay [17] and in assay [18] was inactive. Moreover, the activity change, negative = cytotoxicity in [3] is -16.9%. The Potency result in [4], in [5], in [6] and in assay [11] was “inactive” throughout. Moreover, the caspase-3 activation in assay [10] was -1.64%.

As for `O=P1(N(CCCl)CCCl)NCCCO1` (stereo not drawn), the Potency in assay [19] was over 46 µM. Moreover, the compound was called inactive in assay [1], in assay [2], in assay [7], in [8], in [20] and in [9]. Moreover, the compound was classed as inactive in assay [12], in [13], in assay [14], in [15], in assay [16] and in assay [17]. The call in assay [18] was inactive. The activity change, negative = cytotoxicity in assay [3] was 2.35%. In addition, the Potency entry in [4], in assay [5], in assay [6] and in assay [11] was “inactive” throughout. Also, in [10], the caspase-3 activation was -0.663%.

As for `NCCc1ccc(O)cc1`, in [19], the Potency was over 46 µM. The result in assay [1], in assay [2], in assay [7], in [8], in [20] and in assay [9] was inactive. Besides, the call in [12], in assay [13], in [14], in [15], in assay [16] and in assay [17] was inactive. For the same compound, the outcome in assay [18] was inactive. Also, the activity change, negative = cytotoxicity in assay [3] was -149% (active). For the same compound, the Potency entry in assay [4], in assay [5], in [6] and in assay [11] was “inactive” throughout. Moreover, in assay [10], the caspase-3 activation was 3.49%.

As for `COc1cc(OC)c(OC)cc1C=O`, the compound was classed as inactive in assay [2], in assay [7], in [8], in assay [9], in assay [12] and in assay [13]. In addition, the compound was called inactive in assay [14], in assay [15], in assay [16], in assay [17] and in [18]. The activity change, negative = cytotoxicity in assay [3] was 6.21%. The Potency entry in assay [4], in assay [5], in [6] and in assay [11] was “inactive” throughout. Moreover, in [10], the caspase-3 activation was 1.29%.
